Data as given in ChEMBL document CHEMBL4888484, “Replenishing the malaria drug discovery pipeline: Screening and hit evaluation of the MMV Hit Generation Library 1 (HGL1) against asexual blood stage Plasmodium falciparum ,using a nano luciferase reporter read-out” (2022).
Screen size: about 4,800 compounds; about 410 (8.5%) showed an effect of 50% or more. Shown is part of a subset that was picked to be rich in strong results.

Each molecule was assayed on Plasmodium falciparum (assay: Confirmatory screen in NF54 pLDH assay, in single point, at 2uM, 72h). Details: timepoint 72 hour.
Format: functional, Erythrocyte

Row | Structure (SMILES) | % Inhibition
1 | O=C(NCc1ccc2c(c1)OCO2)C(F)(F)C(F)(F)C(F)(F)C(F)(F)C(=O)NCc1ccc2c(c1)OCO2 | -19%
2 | COc1ccc(NC(=O)c2cc(C3CC3)nc3onc(C4CC4)c23)cc1Cl | -4%
3 | CC(C)n1ccc(CN2CCC[C@H](c3cc(C(F)(F)F)[nH]n3)C2)n1 | 1%
4 | N[C@H]1C[C@@H](c2cc(N3CCN(C4CCCCC4)CC3)nc(N3CCCC3)n2)C1 | 50%
5 | COC(=O)c1c(NC(C)=O)c2cc(NC3CCOCC3)cnc2n1CCc1ccc(OC)cc1 | 61%
6 | Cc1n[nH]c2ncc(NC(=O)c3ccc(CCC(F)(F)F)cc3)cc12 | 17%
7 | O=C(CN1CCOCC1)N1CCN(CCCOc2ccccc2)CC1 | 9%
8 | CC1=CC(=[N+](CCO)CCO)C=C/C1=C(\c1ccc(N(CCO)CCO)cc1C)c1ccccc1Cl | 87%
9 | O=C(COC(F)F)N1CCc2ccncc21 | -8%
10 | c1ccc(CCNc2nc(-c3ccccn3)cs2)cc1 | 31%
11 | COc1ccc(C)cc1NC(=O)N1CC(c2nc(C(C)C)nn2C)C1 | 1%
12 | Cc1nn(C)cc1-c1n[nH]cc1Br | 7%
13 | c1ccc(N2CCN(C3CCN(Cc4ccncc4)CC3)CC2)cc1 | -2%
14 | O=C1c2ccccc2[C@@H](Nc2ccc3c(c2)OCCO3)N1c1ccccn1 | -8%
15 | Cc1cccc(CNc2cc([C@H]3C[C@@H](N)C3)nc(N3CCCC3)n2)c1 | 14%
16 | COc1ccc(NC(=O)[C@@H](C)C2CCOCC2)cc1 | -5%
17 | COc1ccc(CN(C)[C@H]2CCc3nn(C)c(=O)n3CC2)c(Cl)c1OC | 1%
18 | O=C(Nc1ccccc1-c1nnc[nH]1)c1ccc(F)c(Cl)c1 | 2%
19 | CCC(=O)OC1(C#CCOc2ccc(OC)cc2)CCN(C)CC1 | 9%
20 | CNC(=O)[C@@H]1C[C@H](NCc2cc(OC)c(OC)c(OC)c2)CN1CC(c1ccccc1)c1ccccc1 | 50%
21 | O=C([C@H]1CCCN(C(=O)N2CCc3sccc3C2)C1)N1CCc2[nH]ncc2C1 | -7%

Row | Structure (SMILES) | % Inhibition
22 | CC(C)c1c2cc3c(cc2nn1-c1ccccc1)OCCO3 | -11%
23 | O=C1NC2(CCCC2)Nc2ccccc21 | 2%
24 | COc1nc(NC2CCS(=O)(=O)CC2)ncc1F | 77%
25 | Cc1cccc(C)c1OCC(C)NC(=O)N1CCCC(CS(C)(=O)=O)C1 (stereo not drawn) | -20%
26 | Brc1cncnc1N1CCC[C@H](c2nnn[nH]2)C1 | -7%
27 | Cc1ccc(S(=O)(=O)Nc2c(S(=O)(=O)c3ccccc3)c3nc4ccccc4nc3n2CCc2ccccc2)cc1 | 100%
28 | Cc1cnc(C2CCN(C(=O)[C@@H]3CNC(=O)O3)CC2)s1 | 2%
29 | Cc1ccc(CNC2CCN(C)CC2)c(OCc2ccco2)c1 | 3%
30 | COC(=O)C1C2CCC(C2)C1NC(=O)c1ccncc1 (stereo not drawn) | 2%
31 | Cc1cc(C)n(-c2nc(Nc3ccc(Cl)cc3)nc(Nc3ccc(Cl)cc3)n2)n1 | 87%
32 | CN1CCC(NCC[C@@H](Cc2ccccc2Cl)c2ccc(Cl)cc2)CC1 | 92%
33 | OCC#Cc1ncc(C(F)(F)F)cc1Cl | -19%
34 | Cc1cc(NS(=O)(=O)c2cccs2)n(-c2ccncc2)n1 | 9%
35 | COc1ccc(CC(=O)Nc2cc(C)n(-c3cccc(Cl)c3)n2)cc1 | 93%
36 | Cc1ccc(CS(=O)(=O)NC(=O)N2CCC(c3ccccc3)CC2)cc1 | 10%
37 | CCN1c2cc(C)ccc2-n2cccc2C12CCNCC2 | -7%
38 | O=C(NC1CCN(Cc2ccccc2)CC1)c1cn[nH]c1-c1ccccc1 | 6%
39 | CC1CCCCC1OCCN1CCOCC1C(N)=O (stereo not drawn) | 7%
40 | O=C(O)CCCC(=O)NCCc1ccc(Cl)cc1 | -19%
41 | O=C(NCCc1ccc(O)cc1)c1ccc2n[nH]c(=O)n2c1 | -20%
42 | CCC1CC(CC(=O)NS(=O)(=O)c2ccnn2C)CCO1 (stereo not drawn) | 0%

Row | Structure (SMILES) | % Inhibition
43 | O=C(COc1ccc(Cl)cc1)N[C@H](CO)CC1CCCC1 | 4%
44 | Cc1ccc2nc3c(c(N)c2c1)CCCCN3C | -20%
45 | CC1(C)CCCc2sc(NC(=O)N[C@H]3CCOC4(CCC4)C3)nc21 | 1%
46 | CCC(=O)N1CCN(c2cc(Nc3ccc(C)cc3)nc(C)n2)CC1 | -1%
47 | Cc1ccc(OCc2cccc(C(=O)N3CCC[C@@H]3CN3CCCCC3)c2)cn1 | 9%
48 | Fc1cnc(OC2Cc3ccccc3C2)nc1 | 57%
49 | CCOc1ccc(-n2c(CN3CCN(C(=O)c4ccco4)CC3)nc3ccccc3c2=O)cc1 | 14%
50 | CCOc1ccc(Nc2c3ccccc3nc3ccccc23)cc1 | 96%
51 | O=C(Nc1cccc2cccnc12)c1cncc(Br)c1 | -8%
52 | CC(C#N)CNCCC(C)c1ccccc1 (stereo not drawn) | 8%
53 | Cc1ccc(NCc2ccc(OCc3cccc4ccccc34)c(Br)c2)cc1 | 11%
54 | Cc1ccnc(-c2noc(Cn3c(=O)c(C)cn(C)c3=O)n2)c1 | 4%
55 | Cc1ccc(NC(=O)Cn2c(C)nc3c(-c4ccccn4)nsc3c2=O)c(C)c1 | 12%
56 | N#Cc1cccc(-c2c[nH]c(CNc3nc4cc(C(F)(F)F)ccc4s3)n2)c1 | 7%
57 | Cc1nn(Cc2ccccc2)c2nc(C3CC3)cc(C(=O)N3CCOCC3)c12 | 1%
58 | O=S1(=O)N=C(NC[C@@H](O)Cc2ccccc2)c2ccccc21 | 7%
59 | Cc1ccc(C(N)C(C)S(C)(=O)=O)cc1 (stereo not drawn) | -18%
60 | COc1ccc(-c2noc(Cn3c(=O)c4ccccc4n(CC(=O)NCCc4ccc(OC)c(OC)c4)c3=O)n2)cc1 | 6%
61 | Cc1onc(C(=O)NCc2cnn(C)c2C)c1COc1cccc(C(F)(F)F)c1 | -4%
62 | CC(C)Cc1nsc(N2CCOC3CCN(C)CC32)n1 (stereo not drawn) | 11%
63 | COc1ccccc1CC(=O)NC[C@H](C)O | 14%
